Where “and” joins values, the source holds several entries; their conditions need not be identical. Identical values can stand only once. Records with an inconclusive call do not appear. Entries that show only a call come without a potency. Calls of active or inactive are those of the source. Unless noted, calls follow the shape of the dose curve; as a rule, active = well fitted curve in the direction sought with a large enough effect in the repeat runs; inconclusive = weak or mixed curves; inactive = no such curve, though single readings can be large; an effect the other way counts as inactive or inconclusive.
Assays:
[1] = qHTS assay to identify small molecule antagonists of the androgen receptor (AR) signaling pathway using the MDA cell line in the presence of 0.5 nM R1881 - cell viability counter screen (AID 1259242); also: nearly all actives have a fitted effect of over 45% in size; also: potency is read from the fitted curve at half-maximal effect
Outline: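 Live-cell protease activity was measured by CellTiter-Fluor fluorescence after 30 min. Before that, MDA-kb2 MMTV-luciferase cells had 16 hr at 37C without CO2, exposed to test compounds and 0.5 nM R1881 final.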

[2] = molecular target: Estrogen receptor (Homo sapiens) (UniProt P03372); assay: qHTS assay to identify small molecule antagonists of the estrogen receptor alpha (ER-alpha) signaling pathway using the BG1 cell line in the presence of 0.1 nM 17-beta-estradiol (AID 1259244); also: nearly all actives have a fitted effect of over 50% in size; also: potency is read from the fitted curve at half-maximal effect
Outline: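 Luciferase luminescence (ONE-Glo, 30 min at room temperature) was read after 22 hr at 37C exposure to compounds plus 17beta-estradiol at 0.1 nM final. Cells were VM7Luc4E2 with endogenous ER-alpha and an ERE-driven luciferase, pre-cultured 5 days in hormone-depleted medium.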

[3] = qHTS assay to identify small molecule HDAC inhibitors (AID 1259364); also: top concentration of the series differs between compounds; nearly all actives have a fitted effect of over 45% in size
Outline: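 Luminescence read after 30 min room-temperature HDAC-Glo incubation measures cellular class I/II HDAC activity. Compounds were applied for 2 hr at 37 C to HCT-116 wild-type cells seeded the day before.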

[4] = qHTS assay to identify small molecule HDAC inhibitors - cell viability counter screen (AID 1259365); also: series mostly up to about 92 µM; nearly all actives have a fitted effect of over 50% in size
Outline: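 Wild-type HCT-116 cells were seeded at 1,500 per well, incubated overnight at 37 C, then exposed to compounds in DMSO for 2hr. Viability was read by CellTiter-Glo luminescence after 30min at room temperature.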

[5] = qHTS assay to identify small molecule agonists of the sonic hedgehog signaling (Shh) pathway - cell viability counter screen (AID 1259366); also: nearly all actives have a fitted effect of over 50% in size; also: potency is read from the fitted curve at half-maximal effect
Outline: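 NIH/3T3-derived 3T3 Gli1-Luc cells (stable Gli1-responsive firefly luciferase reporter) were seeded, rested 4 hr at 37 C/5% CO2, then exposed to compounds in DMSO for 24 hr; viability was read by CellTiter-Fluor fluorescence in the same wells.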

[6] = qHTS assay to identify small molecule antagonists of the sonic hedgehog signaling (Shh) pathway - cell viability counter screen (AID 1259367); also: nearly all actives have a fitted effect of over 55% in size
Outline: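 CellTiter-Fluor signal in conditioned medium-stimulated 3T3 Gli1-Luc cells, 23 hr compound exposure, 37C.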

[7] = qHTS assay to identify small molecule antagonists of the sonic hedgehog signaling (Shh) pathway (AID 1259369; calls by dose curve; also: nearly all actives have a fitted effect of over 45% in size; also: potency is read from the fitted curve at half-maximal effect)
Outline: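 Antagonist mode: compound added to 3T3 Gli1-Luc cells followed by conditioned-medium stimulation, 24 h at 37 C, 5% CO2. Inhibition taken as loss of Gli1-driven luciferase luminescence.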

[8] = qHTS assay to identify small molecule agonists of the androgen receptor (AR) signaling pathway in the presence of an antagonist - cell viability counter screen (AID 1259379); also: nearly all actives have a fitted effect of over 25% in size; also: potency is read from the fitted curve at half-maximal effect
Outline: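 Cytotoxicity counter-screen run in the same wells as the nilutamide-challenged (3.0 µM final) AR agonist assay in MDA-kb2 cells. Compounds tested at 15 concentrations for 16 h, 37 °C without CO2; CellTiter-Fluor fluorescence read.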

[9] = qHTS assay to identify small molecule agonists of the estrogen receptor beta (ER-beta) signaling pathway - cell viability counter screen (AID 1259380); also: nearly all actives have a fitted effect of over 30% in size; also: potency is read from the fitted curve at half-maximal effect
Outline: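 Cell viability counter screen: CellTiter-Glo luminescence (30 min, room temperature) measured in the same wells as the beta-lactamase readout, after 16 hr compound exposure at 37C of ER-beta-bla HEK293T cells in 2% charcoal-stripped FBS medium.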

[10] = qHTS assay to identify small molecule antagonists of the estrogen receptor beta (ER-beta) signaling pathway - cell viability counter screen (AID 1259382); also: nearly all actives have a fitted effect of over 55% in size; also: potency is read from the fitted curve at half-maximal effect
Outline: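 Cytotoxicity was measured in the same wells by CellTiter-Glo luminescence after 30 min at room temperature. Cells were ER-beta-bla HEK293T in charcoal-stripped serum, given compound together with 1 nM E2 and incubated 16 h at 37C.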

[11] = molecular target: Estrogen receptor (Homo sapiens) (UniProt P03372); assay: qHTS assay to identify small molecule agonists of the estrogen receptor alpha (ER-alpha) signaling pathway in the presence of an antagonist (AID 1259383; calls by dose curve; also: nearly all actives have a fitted effect of over 15% in size; also: potency is read from the fitted curve at half-maximal effect; as to activation: top concentration of the series differs between compounds)
Outline: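 Agonist-mode confirmation run in the presence of 10.0nM (final) ICI-182,780 antagonist. The reporter was ERE-driven luciferase in VM7Luc4E2 cells, grown in charcoal-stripped serum. Cells were exposed to 15-concentration compound series for 22hr, then ONE-Glo luminescence was read.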

[12] = qHTS assay to identify small molecule agonists or antagonists of the thyroid stimulating hormone receptor (TSHR) signaling pathway - wild type cell line counter screen (AID 1259384; calls by dose curve)
Outline: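 Counter screen in untransfected Hek293: compounds (15-point titration, triplicate) plus phosphodiesterase inhibitor Ro20-1724 added after 18 h plating; 30 min RT. Intracellular cAMP via competitive d2/cryptate immunoassay, 1 h incubation.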

[13] = molecular target: Thyrotropin receptor (Homo sapiens) (UniProt P16473); assay: qHTS assay to identify small molecule antagonists of the thyroid stimulating hormone receptor (TSHR) signaling pathway (AID 1259385; calls by dose curve; also: nearly all actives have a fitted effect of over 20% in size)
Outline: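 Antagonist mode: compound-treated TSHR-expressing HEK293 cells were stimulated with 1.5 ng/mL TSH (final) in presence of Ro20-1724 for 30 min at RT. HTRF cAMP detection after 1 h; each compound tested at 15 concentrations, triplicate.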

[14] = qHTS assay to identify small molecule agonists of the estrogen receptor alpha (ER-alpha) signaling pathway in the presence of an antagonist - cell viability counter screen (AID 1259386); also: series mostly up to about 92 µM; nearly all actives have a fitted effect of over 30% in size
Outline: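 Compounds tested at 15 concentrations for 22 h at 37C alongside 10.0nM (final) ICI-182,780 antagonist, in VM7Luc4E2 cells grown in phenol red-free, charcoal-stripped medium. Viability read by CellTiter-Fluor fluorescence after 1 h reagent incubation.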

[15] = qHTS assay to identify small molecule agonists of the sonic hedgehog signaling (Shh) pathway (AID 1259368; calls by dose curve; also: series mostly up to about 92 µM; nearly all actives have a fitted effect of over 15% in size)
Outline: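 Luminescence was read after 30 min at room temperature with luciferase reagent. Before that, 3T3Gli1-Luc cells (NIH/3T3 clone, stable Gli1-Luc reporter; 2,000/well) were exposed to compounds for 24 hr at 37C, 5% CO2, compounds being added 4 hr post-plating.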

[16] = molecular target: Estrogen receptor beta (Homo sapiens) (UniProt Q92731); assay: qHTS assay to identify small molecule antagonists of the estrogen receptor beta (ER-beta) signaling pathway (AID 1259378; active = well fitted inhibition curve with a large enough effect in the signal ratio in the repeat runs, not every such curve was filed as active; the % refers to the signal ratio; also: potency is read from the fitted curve at half-maximal effect)
Outline: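 Antagonist mode: compounds added to beta-lactamase reporter HEK293T ER-beta-UAS cells stimulated with E2 (1nM final), 16 hr at 37C. LiveBLAzer B/G FRET substrate, 2 hours room temperature, fluorescence read-out.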

[17] = molecular target: Estrogen receptor beta (Homo sapiens) (UniProt Q92731); assay: qHTS assay to identify small molecule agonists of the estrogen receptor beta (ER-beta) signaling pathway (AID 1259377; active = well fitted activation curve with a large enough effect in the signal ratio in the repeat runs, not every such curve was filed as active; the % refers to the signal ratio)
Outline: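 ER-beta-UAS-bla HEK293T (GripTite) cells carrying a UAS-driven beta-lactamase reporter, in medium with 2% charcoal-stripped FBS, were exposed to compounds for 16 hr at 37C; LiveBLAzer B/G FRET substrate was then added and fluorescence read after 2 hours at room temperature.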

[18] = molecular target: Androgen receptor (Homo sapiens) (UniProt P10275); assay: qHTS assay to identify small molecule agonists of the androgen receptor (AR) signaling pathway in the presence of an antagonist (AID 1259381; calls by dose curve; also: nearly all actives have a fitted effect of over 15% in size; also: potency is read from the fitted curve at half-maximal effect)
Outline: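 Agonist-mode confirmation run against 3.0 uM final nilutamide: compounds titrated at 15 concentrations onto MDA-kb2 MMTV-luciferase reporter cells. Luminescence measured with ONE-Glo following 16 hr incubation, 37C, 0% CO2.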

Sequence of Estrogen receptor (Homo sapiens) (P03372 whole entry, looked up): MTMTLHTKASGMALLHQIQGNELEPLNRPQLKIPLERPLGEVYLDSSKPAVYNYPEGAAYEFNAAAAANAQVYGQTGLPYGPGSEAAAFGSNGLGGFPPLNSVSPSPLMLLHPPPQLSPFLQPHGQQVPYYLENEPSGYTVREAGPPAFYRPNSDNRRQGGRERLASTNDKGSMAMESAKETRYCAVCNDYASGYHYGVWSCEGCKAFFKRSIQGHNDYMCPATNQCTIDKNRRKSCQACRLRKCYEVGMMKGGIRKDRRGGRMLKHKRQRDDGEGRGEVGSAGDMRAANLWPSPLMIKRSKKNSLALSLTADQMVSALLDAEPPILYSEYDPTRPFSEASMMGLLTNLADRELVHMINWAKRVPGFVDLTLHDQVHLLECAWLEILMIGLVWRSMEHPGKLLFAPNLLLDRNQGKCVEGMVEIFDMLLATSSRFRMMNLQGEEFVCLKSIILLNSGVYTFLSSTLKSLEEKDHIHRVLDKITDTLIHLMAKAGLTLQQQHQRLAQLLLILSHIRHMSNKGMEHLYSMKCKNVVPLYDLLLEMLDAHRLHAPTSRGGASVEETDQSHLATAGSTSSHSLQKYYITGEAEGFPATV
Sequence of Thyrotropin receptor (Homo sapiens) (P16473 whole entry, looked up): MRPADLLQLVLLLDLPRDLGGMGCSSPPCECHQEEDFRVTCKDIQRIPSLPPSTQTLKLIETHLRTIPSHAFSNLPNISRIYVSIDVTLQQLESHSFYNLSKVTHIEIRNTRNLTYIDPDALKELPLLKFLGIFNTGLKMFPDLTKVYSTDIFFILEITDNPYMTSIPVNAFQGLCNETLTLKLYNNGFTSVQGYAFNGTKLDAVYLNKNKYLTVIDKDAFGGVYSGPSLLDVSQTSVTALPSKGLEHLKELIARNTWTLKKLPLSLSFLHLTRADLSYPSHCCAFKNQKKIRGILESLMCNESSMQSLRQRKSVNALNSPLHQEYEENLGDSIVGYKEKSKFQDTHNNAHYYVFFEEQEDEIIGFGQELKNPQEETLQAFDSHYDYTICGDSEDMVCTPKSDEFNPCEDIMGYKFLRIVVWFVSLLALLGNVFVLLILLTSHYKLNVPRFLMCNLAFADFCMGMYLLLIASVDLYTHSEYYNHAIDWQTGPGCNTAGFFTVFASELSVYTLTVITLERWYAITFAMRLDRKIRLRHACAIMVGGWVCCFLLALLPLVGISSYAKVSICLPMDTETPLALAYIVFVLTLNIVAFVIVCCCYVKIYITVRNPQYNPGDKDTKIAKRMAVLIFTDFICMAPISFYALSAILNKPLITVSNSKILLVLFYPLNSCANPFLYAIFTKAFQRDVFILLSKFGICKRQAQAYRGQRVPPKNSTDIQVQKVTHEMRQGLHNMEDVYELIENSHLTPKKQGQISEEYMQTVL
Sequence of Estrogen receptor beta (Homo sapiens) (Q92731 whole entry, looked up): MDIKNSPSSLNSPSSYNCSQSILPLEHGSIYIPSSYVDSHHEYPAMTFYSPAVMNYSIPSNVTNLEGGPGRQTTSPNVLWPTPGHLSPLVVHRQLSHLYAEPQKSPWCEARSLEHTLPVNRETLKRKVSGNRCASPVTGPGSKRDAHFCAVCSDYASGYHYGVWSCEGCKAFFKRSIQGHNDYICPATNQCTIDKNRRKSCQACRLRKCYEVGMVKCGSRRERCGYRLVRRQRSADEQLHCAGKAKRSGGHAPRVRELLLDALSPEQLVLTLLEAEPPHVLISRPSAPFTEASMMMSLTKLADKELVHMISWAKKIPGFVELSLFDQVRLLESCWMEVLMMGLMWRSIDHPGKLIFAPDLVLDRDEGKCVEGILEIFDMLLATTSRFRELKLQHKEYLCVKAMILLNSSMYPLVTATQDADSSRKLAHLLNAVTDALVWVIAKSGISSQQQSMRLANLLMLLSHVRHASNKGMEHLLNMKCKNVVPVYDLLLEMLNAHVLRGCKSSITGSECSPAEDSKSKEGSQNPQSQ
Sequence of Androgen receptor (Homo sapiens) (P10275 whole entry, looked up): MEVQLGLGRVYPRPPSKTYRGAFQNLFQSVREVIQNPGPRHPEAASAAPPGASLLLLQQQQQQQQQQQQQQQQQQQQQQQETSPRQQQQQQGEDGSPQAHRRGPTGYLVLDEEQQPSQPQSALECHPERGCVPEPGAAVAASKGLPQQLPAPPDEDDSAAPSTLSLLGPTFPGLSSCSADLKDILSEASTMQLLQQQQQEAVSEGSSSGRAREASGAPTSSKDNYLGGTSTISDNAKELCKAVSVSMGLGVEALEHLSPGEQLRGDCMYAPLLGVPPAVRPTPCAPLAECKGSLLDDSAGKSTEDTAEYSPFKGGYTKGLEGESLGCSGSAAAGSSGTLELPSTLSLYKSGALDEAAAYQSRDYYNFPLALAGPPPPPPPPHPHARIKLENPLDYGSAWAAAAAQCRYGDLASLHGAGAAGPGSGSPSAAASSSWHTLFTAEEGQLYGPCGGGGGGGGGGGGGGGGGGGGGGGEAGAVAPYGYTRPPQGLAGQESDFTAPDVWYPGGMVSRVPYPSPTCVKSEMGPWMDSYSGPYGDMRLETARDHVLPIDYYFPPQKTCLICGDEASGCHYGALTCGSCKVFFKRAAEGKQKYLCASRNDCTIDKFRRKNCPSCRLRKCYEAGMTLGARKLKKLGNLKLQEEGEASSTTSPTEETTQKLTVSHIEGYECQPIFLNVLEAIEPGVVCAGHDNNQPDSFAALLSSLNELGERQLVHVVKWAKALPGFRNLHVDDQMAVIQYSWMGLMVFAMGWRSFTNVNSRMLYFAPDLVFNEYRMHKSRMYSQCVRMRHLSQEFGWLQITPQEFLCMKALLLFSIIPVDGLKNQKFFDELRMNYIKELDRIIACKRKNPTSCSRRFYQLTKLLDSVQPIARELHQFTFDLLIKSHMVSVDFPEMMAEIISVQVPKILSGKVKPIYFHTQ

Structure (SMILES)	Potency [1]	Potency [2]	Potency [3]	Potency [4]	Potency [5]	Potency [6]	Potency [7]	Potency [8]	Potency [9]	Potency [10]	Potency [11]	outcome [12]	Potency [13]	Potency [14]	Potency [15]	Potency [16]	Potency [17]	Potency [18]
CCCCCCCCCCCCCCCC	inactive	inactive	inactive	inactive	inactive	inactive	inactive	inactive	inactive	inactive	inactive	inactive	inactive	inactive				
C=C(c1ccc(C(=O)O)cc1)c1cc2c(cc1C)C(C)(C)CCC2(C)C	inactive	12.2 µM (active)	inactive		inactive	inactive	inactive	inactive	34.4 µM (active) and 33.5 µM (active)	34.4 µM (active) and 29.8 µM (active)	inactive			inactive	inactive	8.41 µM (active)		
CCC(=O)OCCc1ccccc1	inactive	inactive	inactive	inactive				inactive	inactive	inactive	inactive	inactive	inactive	inactive	inactive	inactive		
C=C[C@](C)(O)CC[C@@H]1[C@@]2(C)CCCC(C)(C)[C@@H]2CC[C@@]1(C)O	inactive	61.1 µM (active)	inactive	inactive			61.1 µM (active)		48.6 µM (active)	61.1 µM (active)	inactive	inactive	inactive	inactive	inactive	27.3 µM (active)		
CCCCCCCCCCc1ccccc1	inactive	inactive	inactive		inactive	inactive	inactive	inactive	inactive	inactive	inactive			inactive	inactive			
CCCCCCCC/C=C/CCCOC(C)=O	inactive	inactive	inactive		inactive	inactive	48.6 µM (active)	inactive	inactive	inactive	inactive	inactive	inactive	inactive	inactive	inactive	inactive	
CCOC(=O)COc1ccc(C)cc1	inactive	inactive	inactive	inactive	inactive	inactive		inactive	inactive	inactive	inactive	inactive	inactive	inactive	inactive			
CS(C)(=O)=O	inactive	inactive	inactive		inactive	inactive	inactive	inactive	inactive	inactive	inactive	inactive	inactive	inactive	inactive			
CC1(C)C(=O)N(CO)C(=O)N1CO	inactive	inactive	inactive		inactive	inactive	inactive	inactive	inactive	inactive	inactive	inactive	inactive	inactive	inactive		inactive	
CC(=O)Oc1ccc(C2(c3ccc(OC(C)=O)cc3)Oc3ccccc3NC2=O)cc1	inactive	inactive	inactive	inactive	inactive		8.41 µM (active)	inactive		inactive	inactive	inactive		inactive		1.88 µM (active)		
CC(C(O)c1ccccc1)N(C)CCOC(c1ccccc1)c1ccccc1 (centres undefined)	29.8 µM (active)	inactive	inactive	inactive			21.1 µM (active)	29.8 µM (active)	29.8 µM (active)	18.8 µM (active)	inactive	inactive		inactive	inactive			
C[C@]12CC[C@H]3C(=CCc4cc(O)ccc43)[C@@H]1CCC2=O	inactive	inactive	inactive	inactive	inactive		21.7 µM (active)		27.3 µM (active)	30.6 µM (active)		inactive		inactive	inactive			5.45 µM (active)
COc1ccc2sc(C(=O)Nc3nnn[nH]3)c(OC(C)C)c2c1	inactive	30.5 µM (active)	inactive	inactive	27.2 µM (active)		6.83 µM (active)		6.83 µM (active)		inactive	inactive	inactive				inactive	
OCCN1CN(CCO)CN(CCO)C1	inactive	inactive	inactive	inactive	inactive	inactive		inactive	inactive	inactive	inactive	inactive	inactive	inactive	inactive			inactive
CCCC(CC)CCCCCCCN (centres undefined)	inactive	inactive	inactive	inactive	inactive	inactive		62.6 µM (active)		inactive	inactive	inactive		inactive	inactive			
CCCCCCCOC(=O)c1ccc(O)cc1	inactive	inactive	inactive	inactive	inactive	inactive		inactive	30.7 µM (active) and 24.3 µM (active)		48.6 µM (active)			inactive	inactive		inactive	
CC(C)=CCCC(C)CCOC(=O)C(C)C (centres undefined)	inactive	inactive	inactive	inactive	inactive	inactive	inactive	inactive	inactive	inactive	inactive	inactive	inactive	inactive				
O=C(c1ccccc1)c1cc(Cl)ccc1O	inactive	inactive	inactive	inactive	inactive	inactive		inactive			inactive			inactive	inactive			
